Values joined by “and” are separate entries in the source; they are usually repeats but may differ in a detail not shown here. Equal values may be shown once. Inconclusive results are not listed. A structure can be active in one record and inactive in another. Active and inactive are the calls of the source. Unless noted, calls follow the shape of the dose curve; as a rule, active = well fitted curve in either direction with a large enough effect (not every such curve was filed as active); inconclusive = small, poorly fitted or top-dose-only effect, or another doubt; inactive = flat fitted curve, though single readings scatter.
Legend:
[1] = target: Lysosomal acid glucosylceramidase (Homo sapiens) (UniProt P04062); assay: Glucocerebrosidase-p2 (AID 348; in the data active = potency below about 10 µM; also: potency is read from the fitted curve at half-maximal effect); settings: purified GBA, blue fluorogenic substrate, 40 min
Outline: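 Compounds titrated from 0.6 nM upwards against 0.2 nM enzyme in pH 5.9 citric acid/KH2PO4, taurocholate, tween-20; blue fluorogenic substrate 80 uM, 40 min room temperature, stopped and read Ex 365/Em 440 for AC50.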

[2] = target: Cytochrome P450 1A2 (Homo sapiens) (UniProt P05177); assay: p450-cyp1a2 (AID 410; calls by dose curve; also: potency is read from the fitted curve at half-maximal effect;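 as to activity change, negative = inhibition: -100% = full effect of reference inhibitor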); settings: recombinant CYP1A2, luciferin-ME demethylation, luminescence; series mostly up to 57 µM
Outline: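 Human CYP1A2 (20nM) demethylated Luciferin-ME at its Km (100uM) in 100mM KPO4. After 10 min compound preincubation, NADPH regeneration ran the reaction 60 min at room temperature. Luciferin was read by luminescence, normalized to 57 uM furafylline.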

[3] = Stat Signaling Pathway (AID 446); settings: ME-180 SIE beta-lactamase reporter, IL-6 stimulated, 5 h;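 also: ME-180 cervical cancer cells given 40 pM IL-6 alongside compound; SIE-controlled beta-lactamase reporter measured as 460/530 nm FRET emission ratio; % is scaled to controls: 0 for no effect and ±100 for the full control effect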
Outline: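 IL-6/STAT signaling read in ME-180 cells via an SIE beta-lactamase reporter. Stimulus was 40 pM IL-6 (its AC50) for 5 hrs, so both activation and inhibition register.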

[4] = target: Mitogen-activated protein kinase 10 (Mus musculus) (UniProt Q61831); assay: JNK3 AlphaScreen Assay (AID 530); settings: JNK3 lysate, c-Jun phosphorylation; series mostly up to 57.1 µM;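 also: kinase came from lysate of stimulated human HepG2 cells; signal reports phosphorylation of biotinylated GST-cJun 1-79 at Ser73 with 10 µM ATP; % is scaled to controls: 0 for no effect and ±100 for the full control effect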
Outline: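 Room-temperature AlphaScreen kinase assay; pre-activated HepG2 lysate as JNK3 source, biotin-GST-cJun(1-79) substrate, 10 uM ATP, compound 15 min preincubation.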

[5] = target: 3',5'-cyclic-AMP phosphodiesterase 4B (Homo sapiens) (UniProt Q07343); assay: qHTS Assay for Inhibitors of PDE-IV (AID 607; active = well fitted activation curve with a large enough effect in the main read-out, with a control signal flat, not every such curve was filed as active; also: % of control where 0% means no effect); settings: HEK293 ACTOne CNG channel cells, membrane potential fluorescence; series mostly up to 22.9 µM
Outline: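 Live HEK293 cells with a modified cyclic nucleotide-gated (CNG) channel report intracellular cAMP via membrane-potential dye fluorescence (ex 535/em 590 nm). Endogenous PDE-IV was targeted. Compounds were tested at up to 22.9 uM final; RO 20-1724 100 uM served as control.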

[6] = target: Cytochrome P450 3A4 (Homo sapiens) (UniProt P08684); assay: qHTS Assay for Activators of Cytochrome P450 3A4 (AID 885; active = well fitted curve in the direction sought with a large enough effect; an effect the other way counts as inactive or inconclusive; also: nearly all actives have a fitted effect of over 65% in size); settings: recombinant CYP3A4, Luciferin-PPXE luminescence, 60 min; series mostly up to 57.1 µM
Outline: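 Quantitative HTS format: compounds preincubated with 20nM human CYP3A4 and Luciferin-PPXE substrate at KM, reaction started by NADPH regeneration, stopped after 60 min, luciferase luminescence read 20 min later.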

[7] = target: Cytochrome P450 2D6 (Homo sapiens) (UniProt P10635); assay: qHTS Assay for Inhibitors and Substrates of Cytochrome P450 2D6 (AID 891; active = well fitted curve in the direction sought with a large enough effect; an effect the other way counts as inactive or inconclusive; also: potency is read from the fitted curve at half-maximal effect; nearly all actives have a fitted effect of over 60% in size); settings: recombinant CYP2D6, luciferin-ME EGE luminescence; series mostly up to 57.1 µM
Outline: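 Human CYP2D6 (5 nM) with 30 uM Luciferin-ME EGE (at Km) in 100 mM KPO4, compound preincubated 10 min, then NADPH regeneration system for 60 min at room temperature. Luciferin read by luminescence; normalized to 1.43 uM quinidine.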

[8] = qHTS Assay for Lipid Storage Modulators (AID 1519; calls by dose curve); settings: Drosophila S3 cells, BODIPY lipid droplet/cell ratio, laser cytometry, cells loaded with oleic acid
Outline: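 Cells seeded at 5,000 per well were treated with compounds over a concentration series and loaded with oleic acid (400 uM, as added). Lipid droplet fluorescence (488 nm excitation, 500-530 nm channel) was read by laser-scanning cytometry and normalized to 20 uM Triacsin C.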

[9] = target: Ubiquitin carboxyl-terminal hydrolase 1 (Homo sapiens) (UniProt O94782); assay: Inhibitors of USP1/UAF1: Pilot qHTS (AID 504865; active = well fitted curve in the direction sought with a large enough effect; an effect the other way counts as inactive or inconclusive;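 also: rhodamine fluorescence freed from ubiquitin-rhodamine substrate followed over time; top concentration of the series differs between compounds; % is scaled to controls: 0 for no effect and ±100 for the full control effect; nearly all actives have a fitted effect of over 35% in size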); settings: purified USP1/UAF1, Ub-rhodamine cleavage fluorescence; series mostly up to 54.9 µM
Outline: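 USP1/UAF1 complex (1nM) preincubated with compound 15 min at room temperature, then Ub-Rho substrate (150nM final) added. Fluorescence read kinetically at 480/540 nm, 6 reads every 60 seconds. Buffer: 50mM HEPES pH 7.8, 0.5mM EDTA, 0.1 mg/ml BSA, 1mM TCEP, 0.01% Tween-20.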

[10] = qHTS profiling for inhibitors of Plasmodium falciparum proliferation (AID 504749; active = well fitted curve in the direction sought with a large enough effect; an effect the other way counts as inactive or inconclusive;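 also: 0% = DMSO vehicle and full inhibition = artemisinin control; nearly all actives have a fitted effect of over 60% in size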); settings: P. falciparum in erythrocytes, SYBR Green DNA, 72 h, at 12.8 µM (top of the series)
Outline: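 Three-day growth assay of blood-stage parasites in erythrocytes (0.3% parasitemia, 2.5% hematocrit) at 37 C, 5% CO2, quantified by SYBR Green DNA staining after overnight detergent lysis.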

[11] = target: Glucocorticoid receptor (Homo sapiens) (UniProt P04150); assay: GR-GFP Redistribution (AID 450;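 active = compounds whose dose series gives a full or clear partial fitted curve of increased nuclear translocation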; also: potency is read from the fitted curve at half-maximal effect); settings: U2OS GR-GFP nuclear translocation, laser cytometry, 2 h
[12] = target: Glucocorticoid receptor (Homo sapiens) (UniProt P04150); assay: GR-EFC Redistribution (AID 451; calls by dose curve; also: potency is read from the fitted curve at half-maximal effect); settings: CHO-K1 GR-EFC translocation, beta-gal luminescence, 2 h
Outline: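 Translocation of GR-ED fusion to nuclear EA restores b-gal, read by luminescence after 1 h room-temperature detection. Engineered CHO-K1 biosensor cells, 1,000/well, exposed 2 h at 37 C to titrations up to 46 uM final.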

[13] = AP1 Signaling Pathway (AID 357); settings: ME-180 (cervical carcinoma) AP-1-bla reporter, EGF-induced, beta-lactamase ratio, 5 h; at 7.69 µM (top of the series) unless noted; also: % is scaled to controls: 0 for no effect and ±100 for the full control effect
Outline: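 AP-1-bla ME-180 cells with beta-lactamase reporter under AP-1 response element, stimulated with EC50 EGF; compounds titrated, 5 hours at 37 degrees Celsius. CCF4 read at 460/530 nm ratio; positive and negative modulators judged by AC50.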

[14] = NFAT Signaling Pathway (AID 444); settings: Jurkat NFAT-bla M1, carbachol, beta-lactamase ratio, 5 h; at 7.69 µM (top of the series) unless noted;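 also: carbachol stimulus at about its EC50 of 1 µM final; % is scaled to controls: 0 for no effect and ±100 for the full control effect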
Outline: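 Read-out: CCF4 FRET ratio (460 nm/530 nm) after 1 h RT dye loading, used for %activity and AC50 from titration series. Cells: Jurkat NFAT-β-lactamase/M1 line, treated with compound plus 1 uM carbachol for 5 h, 37 °C.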

[15] = measured here: cell count channel max response
[16] = measured here: lipid channel max response
[17] = at 7.69 µM (top of the series) unless noted

Sequence of Cytochrome P450 1A2 (Homo sapiens) (P05177 whole entry, looked up): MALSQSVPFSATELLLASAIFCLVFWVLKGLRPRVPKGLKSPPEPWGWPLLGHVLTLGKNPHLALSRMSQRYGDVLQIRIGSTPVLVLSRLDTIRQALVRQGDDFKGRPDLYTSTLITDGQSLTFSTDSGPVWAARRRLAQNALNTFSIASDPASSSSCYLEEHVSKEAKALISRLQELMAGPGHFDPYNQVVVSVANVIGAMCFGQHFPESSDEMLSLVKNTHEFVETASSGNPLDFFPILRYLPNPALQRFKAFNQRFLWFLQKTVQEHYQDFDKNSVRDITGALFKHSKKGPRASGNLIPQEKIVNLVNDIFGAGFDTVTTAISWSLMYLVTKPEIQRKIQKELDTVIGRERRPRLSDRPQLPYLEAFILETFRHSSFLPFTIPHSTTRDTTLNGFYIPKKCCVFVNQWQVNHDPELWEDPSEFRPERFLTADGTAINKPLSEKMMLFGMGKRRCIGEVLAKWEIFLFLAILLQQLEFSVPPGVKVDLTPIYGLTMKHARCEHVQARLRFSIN
Sequence of Cytochrome P450 3A4 (Homo sapiens) (P08684 whole entry, looked up): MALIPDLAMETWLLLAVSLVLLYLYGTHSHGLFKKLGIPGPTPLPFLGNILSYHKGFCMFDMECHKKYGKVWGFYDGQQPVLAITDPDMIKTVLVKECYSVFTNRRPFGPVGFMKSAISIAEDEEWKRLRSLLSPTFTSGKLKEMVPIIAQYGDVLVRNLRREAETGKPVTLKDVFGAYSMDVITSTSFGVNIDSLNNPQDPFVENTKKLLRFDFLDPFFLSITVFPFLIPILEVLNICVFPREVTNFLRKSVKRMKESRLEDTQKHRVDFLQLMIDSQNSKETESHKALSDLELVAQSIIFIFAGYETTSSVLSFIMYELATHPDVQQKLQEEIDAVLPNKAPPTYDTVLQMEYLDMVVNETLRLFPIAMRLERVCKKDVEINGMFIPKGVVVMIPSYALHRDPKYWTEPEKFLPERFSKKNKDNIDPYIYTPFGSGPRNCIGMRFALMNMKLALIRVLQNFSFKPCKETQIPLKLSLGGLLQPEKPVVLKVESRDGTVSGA
Sequence of Glucocorticoid receptor (Homo sapiens) (P04150 whole entry, looked up, the tested form may be a part): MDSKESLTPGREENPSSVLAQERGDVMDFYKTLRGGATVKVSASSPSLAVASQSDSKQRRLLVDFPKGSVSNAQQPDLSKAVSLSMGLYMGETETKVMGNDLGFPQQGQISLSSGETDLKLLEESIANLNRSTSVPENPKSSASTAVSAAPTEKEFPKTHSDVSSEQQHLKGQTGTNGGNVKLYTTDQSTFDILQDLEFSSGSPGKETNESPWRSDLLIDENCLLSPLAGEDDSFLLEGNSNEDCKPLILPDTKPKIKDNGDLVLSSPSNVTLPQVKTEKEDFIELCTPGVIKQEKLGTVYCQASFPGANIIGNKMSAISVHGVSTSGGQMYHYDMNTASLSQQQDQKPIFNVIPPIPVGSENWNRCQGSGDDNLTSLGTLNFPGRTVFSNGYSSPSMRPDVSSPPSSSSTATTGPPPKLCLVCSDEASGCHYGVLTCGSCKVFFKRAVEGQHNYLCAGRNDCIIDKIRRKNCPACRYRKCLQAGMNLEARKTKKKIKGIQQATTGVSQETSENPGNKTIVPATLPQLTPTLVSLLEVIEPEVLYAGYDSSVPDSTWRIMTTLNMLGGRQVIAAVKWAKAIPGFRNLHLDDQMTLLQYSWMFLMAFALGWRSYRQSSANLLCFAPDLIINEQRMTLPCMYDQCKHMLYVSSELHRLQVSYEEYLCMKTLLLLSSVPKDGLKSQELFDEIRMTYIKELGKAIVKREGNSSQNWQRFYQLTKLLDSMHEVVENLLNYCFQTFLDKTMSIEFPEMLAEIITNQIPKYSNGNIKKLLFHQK
Sequence of 3',5'-cyclic-AMP phosphodiesterase 4B (Homo sapiens) (Q07343 whole entry, looked up): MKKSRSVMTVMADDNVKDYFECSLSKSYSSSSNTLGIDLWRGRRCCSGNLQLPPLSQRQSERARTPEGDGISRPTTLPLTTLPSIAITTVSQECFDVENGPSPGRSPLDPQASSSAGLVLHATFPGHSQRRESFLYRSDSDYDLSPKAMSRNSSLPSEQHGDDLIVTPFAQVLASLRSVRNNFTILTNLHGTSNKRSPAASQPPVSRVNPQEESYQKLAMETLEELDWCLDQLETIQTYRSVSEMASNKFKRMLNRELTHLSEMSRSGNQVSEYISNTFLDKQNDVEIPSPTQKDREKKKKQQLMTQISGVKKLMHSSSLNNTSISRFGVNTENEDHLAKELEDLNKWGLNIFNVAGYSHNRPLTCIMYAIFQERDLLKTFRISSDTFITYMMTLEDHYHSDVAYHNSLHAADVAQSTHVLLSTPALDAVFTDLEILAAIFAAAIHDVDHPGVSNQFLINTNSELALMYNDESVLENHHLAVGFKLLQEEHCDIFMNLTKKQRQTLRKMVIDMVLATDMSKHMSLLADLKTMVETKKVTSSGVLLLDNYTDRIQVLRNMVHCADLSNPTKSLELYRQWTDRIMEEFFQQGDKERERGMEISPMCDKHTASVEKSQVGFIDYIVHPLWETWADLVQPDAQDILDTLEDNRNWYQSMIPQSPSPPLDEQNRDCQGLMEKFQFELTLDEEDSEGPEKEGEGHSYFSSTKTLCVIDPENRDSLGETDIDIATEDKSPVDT
Sequence of Lysosomal acid glucosylceramidase (Homo sapiens) (P04062 whole entry, looked up): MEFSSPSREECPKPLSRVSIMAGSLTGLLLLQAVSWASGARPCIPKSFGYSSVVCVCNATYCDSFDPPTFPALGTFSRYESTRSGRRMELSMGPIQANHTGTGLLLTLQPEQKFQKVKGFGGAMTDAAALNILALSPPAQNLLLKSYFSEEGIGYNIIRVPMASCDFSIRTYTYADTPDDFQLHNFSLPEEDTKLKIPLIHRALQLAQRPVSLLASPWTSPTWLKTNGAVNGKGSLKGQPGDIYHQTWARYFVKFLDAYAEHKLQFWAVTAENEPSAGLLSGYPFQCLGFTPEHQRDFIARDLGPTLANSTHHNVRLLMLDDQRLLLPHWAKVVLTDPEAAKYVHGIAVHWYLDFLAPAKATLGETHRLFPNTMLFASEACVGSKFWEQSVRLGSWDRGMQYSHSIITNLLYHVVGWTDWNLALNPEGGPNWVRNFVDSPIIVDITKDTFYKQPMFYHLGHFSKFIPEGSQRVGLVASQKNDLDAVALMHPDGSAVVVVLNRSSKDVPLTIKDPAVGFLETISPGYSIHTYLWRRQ
Sequence of Cytochrome P450 2D6 (Homo sapiens) (P10635 whole entry, looked up): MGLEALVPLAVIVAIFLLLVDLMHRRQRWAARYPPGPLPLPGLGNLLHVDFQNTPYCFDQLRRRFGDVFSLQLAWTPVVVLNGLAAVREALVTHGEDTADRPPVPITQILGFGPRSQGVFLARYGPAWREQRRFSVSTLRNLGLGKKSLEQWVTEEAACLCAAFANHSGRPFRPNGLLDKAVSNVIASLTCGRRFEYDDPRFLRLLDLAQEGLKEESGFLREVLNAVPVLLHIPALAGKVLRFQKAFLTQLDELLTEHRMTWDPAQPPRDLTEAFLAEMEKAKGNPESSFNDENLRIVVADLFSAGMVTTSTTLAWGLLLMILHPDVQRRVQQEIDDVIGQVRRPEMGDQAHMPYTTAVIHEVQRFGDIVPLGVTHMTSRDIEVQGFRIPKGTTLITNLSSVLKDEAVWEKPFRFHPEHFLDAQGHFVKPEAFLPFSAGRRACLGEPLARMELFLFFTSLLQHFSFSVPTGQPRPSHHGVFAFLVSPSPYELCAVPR
Sequence of Ubiquitin carboxyl-terminal hydrolase 1 (Homo sapiens) (O94782 whole entry, looked up): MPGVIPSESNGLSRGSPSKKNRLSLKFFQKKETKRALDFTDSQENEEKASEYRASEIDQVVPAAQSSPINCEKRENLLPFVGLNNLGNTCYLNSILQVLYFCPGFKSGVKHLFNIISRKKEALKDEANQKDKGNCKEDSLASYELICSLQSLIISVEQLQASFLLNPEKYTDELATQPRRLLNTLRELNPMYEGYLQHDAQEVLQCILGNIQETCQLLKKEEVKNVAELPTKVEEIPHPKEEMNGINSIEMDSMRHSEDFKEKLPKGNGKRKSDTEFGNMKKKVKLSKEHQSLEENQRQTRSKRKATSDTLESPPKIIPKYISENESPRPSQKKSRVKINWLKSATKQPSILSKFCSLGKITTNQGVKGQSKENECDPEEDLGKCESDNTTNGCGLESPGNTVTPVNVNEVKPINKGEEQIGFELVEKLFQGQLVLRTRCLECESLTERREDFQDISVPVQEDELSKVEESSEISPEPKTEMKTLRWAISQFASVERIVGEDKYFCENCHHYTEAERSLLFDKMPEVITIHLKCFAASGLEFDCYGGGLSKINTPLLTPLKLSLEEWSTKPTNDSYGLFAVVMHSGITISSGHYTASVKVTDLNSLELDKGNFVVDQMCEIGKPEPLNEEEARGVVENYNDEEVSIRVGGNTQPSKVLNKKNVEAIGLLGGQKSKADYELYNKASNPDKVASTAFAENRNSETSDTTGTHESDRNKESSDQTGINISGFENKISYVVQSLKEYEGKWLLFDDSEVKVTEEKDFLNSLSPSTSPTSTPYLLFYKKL

CC[C@@]12CCCN3CCc4c(n(c5ccccc45)C(=O)C1)[C@H]32
-16.7%: max response [8, 15]
-14%: max response [8, 16]
inactive: Potency [1] > 11.4 µM | activity change, negative = inhibition [2] -9.8% [at 2.29 µM] | activity, negative = inhibition ([3]; at 7.69 µM (top of the series)) 8.55% | activity, negative = inhibition ([3]; at 17.2 µM (top of the series)) 14.6% | Potency [4] | Potency [5] | Potency [6] | activity change, negative = inhibition ([8]; at 25.7 µM (top of the series)) -0.21% | Potency [9] | activity, negative = inhibition ([10]; parasite line A) 14.8% | activity, negative = inhibition ([10]; parasite line B) -2.22%
active: Potency [2] 10 µM | Potency [7] 20 nM and 63.1 nM and 251 nM

COc1ccc(-c2nc3cnc(N4CCNCC4)nc3n(C3CC3)c2=O)cc1
4.22%: max response [8, 15]
6.87%: max response [8, 16]
inactive: Potency [1] > 11.4 µM | Potency [11] > 9.22 µM | Potency [12] > 46 µM | Potency [4] | Potency [5] | Potency [6] | activity change, negative = inhibition ([8]; at 57.5 µM (top of the series)) 0.741%
active: Potency [2] 6.31 µM

COc1ccccc1CNc1ncncc1-c1ccc(N(C)C)cc1
-7.14%: max response [8, 16]
-12.6%: max response [8, 15]
inactive: Potency [1] > 11.4 µM | activity change, negative = inhibition [13] -14.4% | activity change, negative = inhibition [14] -2.91% | activity, negative = inhibition [3, 17] -7.61% | Potency [11] > 46 µM | Potency [12] > 46 µM | activity change, negative = inhibition ([8]; at 57.5 µM (top of the series)) 7.79%

c1ccc2c(N3CCNCC3)nc(-c3ccoc3)nc2c1
9.44%: max response [8, 15]
17.6%: max response [8, 16]
inactive: Potency [1] > 11.4 µM | activity change, negative = inhibition [13] 0.826% | activity change, negative = inhibition [14] -11.1% | activity, negative = inhibition [3, 17] 28% | Potency [11] > 46 µM | Potency [12] > 46 µM | Potency [4] | activity change, negative = inhibition ([8]; at 57.5 µM (top of the series)) 8.78%

COc1ccc(C(=O)N2CCC3(CCCN(Cc4ccc(C#N)cc4)C3)CC2)cc1
inactive: Potency [1] > 11.4 µM | activity change, negative = inhibition [13] 16.7% | activity, negative = inhibition [3, 17] 2.1% | Potency [12] > 46 µM | Potency [4] | Potency [5] | activity change, negative = inhibition ([8]; at 57.5 µM (top of the series)) -2.89%
-2.86%: max response [8, 16]
-1.58%: max response [8, 15]

COc1ccc2[nH]cc(CCNc3nc(-c4cccc(NS(C)(=O)=O)c4)nc4ccccc34)c2c1
-14.6%: max response [8, 15]
inactive: Potency [1] > 11.4 µM | activity change, negative = inhibition [13] -29.4% | activity, negative = inhibition [3, 17] -28.4% | Potency [11] > 46 µM | Potency [12] > 46 µM | Potency [4] | Potency [5] | activity change, negative = inhibition ([8]; at 57.5 µM (top of the series)) 8.36% | Potency [9]
-4.03%: max response [8, 16]

COc1ccccc1CN1CCC2(CC1)CCN(C(=O)c1cc(C(F)(F)F)cc(C(F)(F)F)c1)CC2
inactive: Potency [1] > 11.4 µM | activity change, negative = inhibition [13] -13.2% | activity, negative = inhibition [3, 17] -3.31% | Potency [12] > 46 µM | Potency [4] | Potency [5] | activity change, negative = inhibition ([8]; at 57.5 µM (top of the series)) 0.332%
-5.08%: max response [8, 15]
1.32%: max response [8, 16]

From PubChem BioAssay (NCATS)
